Laboratory results taken from the supplement of paper PMC6378613.

compound: Cc1ccc(-c2ccc3c(ccc4sc5c(c43)NC[C@@H](C)NC5=O)n2)cn1; assay: kinase activity remaining relative to vehicle control; higher = less inhibition; settings: inhibitor concentration 0.1 µM
Protocol: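 In vitro radiometric kinase profiling of the MK2 inhibitor PF-3644022 at 0.1, 1 and 10 µM against a panel of kinases (MRC International Centre for Kinase Profiling, Dundee). Read-out is % kinase activity remaining relative to the vehicle control, mean of n=2.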

Chain of UniProt Q9Y6E0 (Q9Y6E0 whole entry, looked up): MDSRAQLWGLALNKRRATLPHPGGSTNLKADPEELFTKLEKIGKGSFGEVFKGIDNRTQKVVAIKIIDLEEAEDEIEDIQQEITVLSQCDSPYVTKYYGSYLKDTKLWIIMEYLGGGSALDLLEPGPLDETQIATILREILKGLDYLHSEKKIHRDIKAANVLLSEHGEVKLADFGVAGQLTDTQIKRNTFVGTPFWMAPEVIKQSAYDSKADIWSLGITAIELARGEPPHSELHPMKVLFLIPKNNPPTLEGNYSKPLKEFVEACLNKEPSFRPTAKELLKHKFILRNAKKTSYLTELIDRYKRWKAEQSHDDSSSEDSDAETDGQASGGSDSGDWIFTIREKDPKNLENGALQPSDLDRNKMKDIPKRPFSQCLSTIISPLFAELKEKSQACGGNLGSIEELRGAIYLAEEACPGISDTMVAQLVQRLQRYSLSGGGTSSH
Chain of UniProt Q14680 (Q14680 whole entry, looked up): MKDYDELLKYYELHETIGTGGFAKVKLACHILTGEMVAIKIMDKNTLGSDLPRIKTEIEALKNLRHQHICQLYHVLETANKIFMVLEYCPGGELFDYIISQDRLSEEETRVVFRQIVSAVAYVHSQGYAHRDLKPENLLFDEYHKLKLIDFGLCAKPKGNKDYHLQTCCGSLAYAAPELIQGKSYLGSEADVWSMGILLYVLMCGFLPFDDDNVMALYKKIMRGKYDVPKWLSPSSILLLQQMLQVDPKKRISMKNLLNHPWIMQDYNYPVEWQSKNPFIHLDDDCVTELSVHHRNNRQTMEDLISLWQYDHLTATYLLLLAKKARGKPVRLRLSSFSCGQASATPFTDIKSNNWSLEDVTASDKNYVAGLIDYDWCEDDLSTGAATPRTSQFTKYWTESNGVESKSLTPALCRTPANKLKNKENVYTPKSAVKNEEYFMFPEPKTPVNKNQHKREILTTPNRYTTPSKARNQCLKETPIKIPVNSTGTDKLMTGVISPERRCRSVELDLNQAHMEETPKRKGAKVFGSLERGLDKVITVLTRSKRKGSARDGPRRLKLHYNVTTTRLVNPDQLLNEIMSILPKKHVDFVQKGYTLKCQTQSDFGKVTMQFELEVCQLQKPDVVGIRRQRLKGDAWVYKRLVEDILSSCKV
Chain of UniProt Q6IQ55 (Q6IQ55 whole entry, looked up): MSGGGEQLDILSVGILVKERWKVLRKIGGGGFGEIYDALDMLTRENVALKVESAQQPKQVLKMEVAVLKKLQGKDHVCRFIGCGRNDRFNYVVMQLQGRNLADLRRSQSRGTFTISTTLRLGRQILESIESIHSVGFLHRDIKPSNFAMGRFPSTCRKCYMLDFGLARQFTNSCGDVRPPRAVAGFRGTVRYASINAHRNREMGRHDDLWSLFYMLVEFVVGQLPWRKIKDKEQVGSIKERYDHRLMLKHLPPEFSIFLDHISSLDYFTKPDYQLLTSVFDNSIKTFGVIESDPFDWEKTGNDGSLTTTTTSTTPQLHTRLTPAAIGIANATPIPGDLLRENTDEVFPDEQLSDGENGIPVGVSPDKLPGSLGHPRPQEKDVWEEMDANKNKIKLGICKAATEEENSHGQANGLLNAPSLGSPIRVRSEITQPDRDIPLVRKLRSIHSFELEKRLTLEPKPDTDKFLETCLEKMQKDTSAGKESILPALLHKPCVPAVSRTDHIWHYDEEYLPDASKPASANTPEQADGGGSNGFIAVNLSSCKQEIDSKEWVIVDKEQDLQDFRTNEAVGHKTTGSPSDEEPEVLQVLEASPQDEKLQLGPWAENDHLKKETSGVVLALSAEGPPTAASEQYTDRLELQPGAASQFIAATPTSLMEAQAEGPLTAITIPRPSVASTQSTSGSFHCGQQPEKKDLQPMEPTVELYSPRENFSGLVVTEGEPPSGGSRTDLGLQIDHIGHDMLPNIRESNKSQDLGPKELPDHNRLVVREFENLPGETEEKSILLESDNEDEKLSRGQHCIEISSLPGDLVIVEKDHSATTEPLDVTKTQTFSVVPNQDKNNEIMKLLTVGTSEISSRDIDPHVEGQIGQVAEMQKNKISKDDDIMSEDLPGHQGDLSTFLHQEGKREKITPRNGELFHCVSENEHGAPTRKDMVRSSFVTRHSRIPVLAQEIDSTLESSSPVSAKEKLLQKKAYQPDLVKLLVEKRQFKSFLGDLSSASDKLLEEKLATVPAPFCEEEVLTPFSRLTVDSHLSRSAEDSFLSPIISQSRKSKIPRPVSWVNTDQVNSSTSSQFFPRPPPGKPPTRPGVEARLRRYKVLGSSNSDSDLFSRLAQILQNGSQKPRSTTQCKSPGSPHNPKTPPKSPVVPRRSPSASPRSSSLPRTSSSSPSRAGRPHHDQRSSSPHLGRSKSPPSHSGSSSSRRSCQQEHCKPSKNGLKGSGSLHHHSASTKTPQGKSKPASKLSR
Chain of UniProt Q9UKI8 (Q9UKI8 whole entry, looked up): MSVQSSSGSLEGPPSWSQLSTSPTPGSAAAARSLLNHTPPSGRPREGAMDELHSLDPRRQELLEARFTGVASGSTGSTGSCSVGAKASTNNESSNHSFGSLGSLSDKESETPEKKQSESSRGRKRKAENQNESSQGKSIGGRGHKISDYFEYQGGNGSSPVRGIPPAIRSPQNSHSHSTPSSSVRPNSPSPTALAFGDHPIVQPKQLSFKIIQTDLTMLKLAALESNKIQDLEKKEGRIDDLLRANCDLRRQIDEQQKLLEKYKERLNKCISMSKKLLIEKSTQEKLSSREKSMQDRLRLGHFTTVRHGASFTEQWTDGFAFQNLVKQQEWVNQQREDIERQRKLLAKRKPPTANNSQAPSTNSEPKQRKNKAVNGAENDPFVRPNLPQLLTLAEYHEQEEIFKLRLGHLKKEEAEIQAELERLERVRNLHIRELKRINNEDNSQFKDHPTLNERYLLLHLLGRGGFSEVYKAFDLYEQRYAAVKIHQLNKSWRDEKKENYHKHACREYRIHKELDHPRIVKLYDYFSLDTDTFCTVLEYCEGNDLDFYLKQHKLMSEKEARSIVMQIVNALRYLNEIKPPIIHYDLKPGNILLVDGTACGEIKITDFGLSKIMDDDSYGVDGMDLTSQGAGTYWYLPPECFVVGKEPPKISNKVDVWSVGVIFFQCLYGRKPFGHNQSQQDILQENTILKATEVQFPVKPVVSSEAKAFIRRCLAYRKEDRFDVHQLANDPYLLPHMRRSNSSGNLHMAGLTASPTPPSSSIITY
Chain of UniProt P41240 (P41240 whole entry, looked up): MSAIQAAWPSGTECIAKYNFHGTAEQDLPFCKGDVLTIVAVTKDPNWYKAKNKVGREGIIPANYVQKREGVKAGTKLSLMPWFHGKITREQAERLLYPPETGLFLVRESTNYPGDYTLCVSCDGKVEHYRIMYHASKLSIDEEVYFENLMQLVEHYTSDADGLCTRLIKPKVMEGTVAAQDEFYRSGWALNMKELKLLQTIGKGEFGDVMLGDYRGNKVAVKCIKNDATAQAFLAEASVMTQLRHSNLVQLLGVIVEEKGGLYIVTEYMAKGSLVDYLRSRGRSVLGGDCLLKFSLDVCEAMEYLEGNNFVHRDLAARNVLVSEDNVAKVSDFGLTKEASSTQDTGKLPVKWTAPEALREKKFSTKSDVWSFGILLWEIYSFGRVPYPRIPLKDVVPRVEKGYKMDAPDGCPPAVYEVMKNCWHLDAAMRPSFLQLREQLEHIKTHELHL
Chain of UniProt O96017 (O96017 whole entry, looked up): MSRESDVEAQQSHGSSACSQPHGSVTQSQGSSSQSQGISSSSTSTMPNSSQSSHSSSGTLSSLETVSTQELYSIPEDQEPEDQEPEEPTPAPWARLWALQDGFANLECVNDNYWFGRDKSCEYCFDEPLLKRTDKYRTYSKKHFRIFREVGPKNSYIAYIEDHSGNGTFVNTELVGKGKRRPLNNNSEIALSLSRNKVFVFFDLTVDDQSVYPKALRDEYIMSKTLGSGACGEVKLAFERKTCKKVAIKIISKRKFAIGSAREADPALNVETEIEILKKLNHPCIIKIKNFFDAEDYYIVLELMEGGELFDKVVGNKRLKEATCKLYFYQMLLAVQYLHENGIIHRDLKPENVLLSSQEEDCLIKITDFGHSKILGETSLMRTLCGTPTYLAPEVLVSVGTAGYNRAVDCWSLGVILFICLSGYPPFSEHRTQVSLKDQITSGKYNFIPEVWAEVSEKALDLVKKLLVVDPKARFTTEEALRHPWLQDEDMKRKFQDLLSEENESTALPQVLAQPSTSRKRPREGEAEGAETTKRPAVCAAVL
Chain of UniProt P07947 (P07947 whole entry, looked up): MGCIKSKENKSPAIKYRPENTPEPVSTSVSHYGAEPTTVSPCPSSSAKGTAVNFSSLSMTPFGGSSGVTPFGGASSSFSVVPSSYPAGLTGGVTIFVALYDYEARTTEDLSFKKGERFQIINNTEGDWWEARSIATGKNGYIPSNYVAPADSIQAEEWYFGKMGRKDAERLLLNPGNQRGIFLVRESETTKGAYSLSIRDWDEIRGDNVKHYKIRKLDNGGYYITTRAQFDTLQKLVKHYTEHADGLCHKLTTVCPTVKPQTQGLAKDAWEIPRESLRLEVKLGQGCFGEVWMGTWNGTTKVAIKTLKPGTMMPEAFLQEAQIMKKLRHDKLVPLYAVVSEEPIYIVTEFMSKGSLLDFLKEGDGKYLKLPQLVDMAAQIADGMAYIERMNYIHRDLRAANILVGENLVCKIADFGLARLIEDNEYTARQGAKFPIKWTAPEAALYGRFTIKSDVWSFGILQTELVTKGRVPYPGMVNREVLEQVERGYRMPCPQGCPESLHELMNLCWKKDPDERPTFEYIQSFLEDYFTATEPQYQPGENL
Chain of UniProt P52564 (P52564 whole entry, looked up): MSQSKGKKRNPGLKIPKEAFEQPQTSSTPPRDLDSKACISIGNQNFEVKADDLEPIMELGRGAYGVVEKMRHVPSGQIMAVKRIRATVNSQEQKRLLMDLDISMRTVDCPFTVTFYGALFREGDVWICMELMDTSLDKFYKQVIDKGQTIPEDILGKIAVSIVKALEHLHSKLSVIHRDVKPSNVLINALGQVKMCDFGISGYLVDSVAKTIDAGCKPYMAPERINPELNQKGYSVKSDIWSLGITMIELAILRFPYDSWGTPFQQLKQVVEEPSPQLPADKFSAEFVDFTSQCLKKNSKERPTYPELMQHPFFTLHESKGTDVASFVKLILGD

Target	kinase activity remaining
MAPKAP-K3	114%
CDK2-Cyclin A (UniProt P24941)	111%
MST3 (UniProt Q9Y6E0)	118%
EPH-B3	98%
EIF2AK3 (UniProt Q9NZJ5)	114%
MKK6 (UniProt P52564)	95%
PDGFRA (UniProt P16234)	104%
YES1 (UniProt P07947)	112%
TLK1 (UniProt Q9UKI8)	113%
EPH-B2	99%
TAO1	109%
MELK (UniProt Q14680)	123%
PDK1 (UniProt Q15118)	104%
TTBK2 (UniProt Q6IQ55)	122%
ZAP70 (UniProt P43403)	93%
MARK1 (UniProt Q9P0L2)	116%

Target	kinase activity remaining
IRAK4 (UniProt Q9NWZ3)	94%
CHK2 (UniProt O96017)	112%
JNK3 (UniProt P53779)	120%
p38 alpha MAPK	94%
p38 gamma MAPK	108%
TAK1	113%
Lck (UniProt P06239)	108%
CSK (UniProt P41240)	117%
GSK3 beta	126%
PKC alpha	101%
SIK2 (UniProt Q9H0K1)	99%
HIPK2 (UniProt Q9H2X6)	123%
DYRK1A (UniProt Q13627)	80%
MLK1 (UniProt P80192)	99%
MAP4K5 (UniProt Q9Y4K4)	111%
HIPK1 (UniProt Q86Z02)	111%

same assay, conditions: inhibitor concentration 1 µM

Target	kinase activity remaining
MAPKAP-K3	62%
CDK2-Cyclin A (UniProt P24941)	93%
MST3 (UniProt Q9Y6E0)	109%
EPH-B3	88%
EIF2AK3 (UniProt Q9NZJ5)	101%
MKK6 (UniProt P52564)	98%
PDGFRA (UniProt P16234)	108%
YES1 (UniProt P07947)	89%
TLK1 (UniProt Q9UKI8)	107%
EPH-B2	110%
TAO1	98%
MELK (UniProt Q14680)	102%
PDK1 (UniProt Q15118)	107%
TTBK2 (UniProt Q6IQ55)	122%
ZAP70 (UniProt P43403)	100%
MARK1 (UniProt Q9P0L2)	107%

Target	kinase activity remaining
IRAK4 (UniProt Q9NWZ3)	62%
CHK2 (UniProt O96017)	51%
JNK3 (UniProt P53779)	104%
p38 alpha MAPK	94%
p38 gamma MAPK	115%
TAK1	109%
Lck (UniProt P06239)	95%
CSK (UniProt P41240)	111%
GSK3 beta	99%
PKC alpha	113%
SIK2 (UniProt Q9H0K1)	86%
HIPK2 (UniProt Q9H2X6)	113%
DYRK1A (UniProt Q13627)	31%
MLK1 (UniProt P80192)	95%
MAP4K5 (UniProt Q9Y4K4)	108%
HIPK1 (UniProt Q86Z02)	104%

same assay, conditions: inhibitor concentration 10 µM

Target	kinase activity remaining
MAPKAP-K3	30%
CDK2-Cyclin A (UniProt P24941)	57%
MST3 (UniProt Q9Y6E0)	108%
EPH-B3	85%
EIF2AK3 (UniProt Q9NZJ5)	73%
MKK6 (UniProt P52564)	91%
PDGFRA (UniProt P16234)	104%
YES1 (UniProt P07947)	55%
TLK1 (UniProt Q9UKI8)	100%
EPH-B2	111%
TAO1	70%
MELK (UniProt Q14680)	77%
PDK1 (UniProt Q15118)	95%
TTBK2 (UniProt Q6IQ55)	103%
ZAP70 (UniProt P43403)	95%
MARK1 (UniProt Q9P0L2)	93%

Target	kinase activity remaining
IRAK4 (UniProt Q9NWZ3)	24%
CHK2 (UniProt O96017)	9%
JNK3 (UniProt P53779)	102%
p38 alpha MAPK	83%
p38 gamma MAPK	97%
TAK1	70%
Lck (UniProt P06239)	86%
CSK (UniProt P41240)	106%
GSK3 beta	88%
PKC alpha	90%
SIK2 (UniProt Q9H0K1)	77%
HIPK2 (UniProt Q9H2X6)	78%
DYRK1A (UniProt Q13627)	8%
MLK1 (UniProt P80192)	60%
MAP4K5 (UniProt Q9Y4K4)	61%
HIPK1 (UniProt Q86Z02)	130%
